Results filed as inconclusive are left out. Where a call stands in place of a potency, no number is given. Activity calls are given as the source filed them. The call rests on the fitted dose curve; in most records, active means well fitted inhibition curve with a large enough effect; inconclusive means small, poorly fitted or top-dose-only effect; inactive means no such curve, though single readings can be large or run the other way.

One experiment concerns the target Retinaldehyde dehydrogenase 3 (Homo sapiens) (UniProt P47895). Nature of the experiment: qHTS for Inhibitors of the Aldehyde Dehydrogenase Family (ALDH1A3) Primary screen (AID 2061315). To be noted: ALDH inhibition qHTS; series mostly up to 56 µM. On the technique in general: qHTS replaces the single test concentration by a dilution series.
For the molecule `N#Cc1c(-c2cccc(Cl)c2)no[n+]1[O-]`, the Potency result was “inactive”. `C=C1[C@@H](OC(C)=O)CC[C@@]2(C)[C@@H](OC(C)=O)[C@H](OC(C)=O)C3=C(C)C[C@H](OC(=O)C(C)CC)[C@@H]([C@@H](OC(C)=O)[C@H]12)C3(C)C` (stereo not given in full): the Potency entry is “inactive”. Take `CN(C)c1ccc(C(=O)NCC(=O)OC(C(=O)Nc2cc(C(F)(F)F)ccc2Cl)c2ccccc2)cc1` (stereo not given): the Potency entry is “inactive”.

For `NC(=O)C1CCN(c2nc(-c3cc4ccccc4o3)cs2)CC1`, the Potency result is “inactive”. In the case of `COc1ccc(C2Oc3ccccc3C(=O)N2Cc2ccccc2)cc1COc1ccc(NC(C)=O)cc1` (stereo not given), the Potency entry was “inactive”.

As for `N#Cc1cnc(NS(=O)(=O)c2ccc(NC(=O)Cc3ccc(Cl)c(Cl)c3)cc2)s1`, the Potency entry is “inactive”.

For `Cc1ccc(CN(C)c2ncnc3ccc(-c4ccc(C#N)n4C)cc23)o1`, the Potency entry was “inactive”. On the same count and under the same terms, the entry for `NC(=O)C1CCN(c2nccc(-c3ccc4c(c3)OCCCO4)n2)CC1` is “inactive”; for `CN(C)[C@H]1CCN(c2cccc(Nc3nn4c(=O)c5ccccc5nc4s3)c2)C1` it is “inactive”; for `Nc1nccc(-c2c(-c3ccc(F)cc3)ncn2C2CCCCC2)n1` it is “inactive”. Same read-out and setting: under `COc1ccc(C2=Nn3c(nnc3-c3ccccc3OC)SC2)cc1` stands “inactive”; under `c1nc(NCC2CC2)c2cc(-c3ccc4c(c3)OCO4)ccc2n1`, “inactive”.

With `CCCCN1C(=O)c2ccccc2NC1c1ccc(OC)c(COc2ccc(NC(C)=O)cc2)c1` (stereo not given), the Potency entry was “inactive”. Take `CC(=O)Nc1sc2c(c1-c1nc3ccccc3s1)CN(C(C)C)C2`: the Potency entry was “inactive”. On the same count and under the same terms, the entry for `C/C(=C\c1cccc(C(F)(F)F)c1)C1Nc2cccc3cccc(c23)N1` is “inactive”; for `CC(C)(Nc1nc(-c2ccccc2C(F)(F)F)nc2ccccc12)c1ccc(-c2cccc(C(F)(F)F)c2)cc1` it is “inactive”. Still for that read-out and setting: under `O=c1[nH]c(CN2CCOCC2)nc2sc3c(c12)CCCC3` stands “inactive”; under `CNc1oc(-c2c[nH]c3ccccc23)nc1C#N`, “inactive”. The same measure, in the same setting: the entry for `CN(C)CCCNC(=O)c1ccc(-c2cnc3c(O)cccc3c2)cc1` is “inactive”; for `COc1ccc(C2Nc3ccccc3C(=O)N2Cc2ccncc2)cc1COc1ccc(NC(C)=O)cc1` (stereo not given) it is “inactive”.

On to `O=C([C@@H]1CCCN(c2ccc3[nH]c(C4(n5cc(Cl)cn5)CC4)nc3n2)C1)N1CCCC1`, for which the Potency entry is “inactive”. Take `CCOc1ccc(CCNC(=O)c2cc3c(s2)CCC3)cc1OCC`: the Potency entry is “inactive”. Consider `Cc1ccc(S(=O)(=O)Nc2cc(C(F)(F)F)ccc2C(=O)Nc2nc(-c3ccccc3)cs2)cc1`, for which the Potency entry is “inactive”. Regarding `Cc1ccc(-c2cnn(CC(=O)NCCc3ccccc3)c(=O)c2)cc1`, the Potency entry was “inactive”.

`O=C(Nc1nc(-c2ccccc2)cs1)c1ccncc1NS(=O)(=O)c1ccc(Cl)cc1`: the Potency result was “inactive”. Consider `Cc1ccc(NC(=O)CN2C(=O)N/C(=C\c3cccn3-c3ccc(C(=O)O)cc3)C2=O)cc1`, for which the Potency entry is “inactive”. Turning to `Cc1csc(CN(C)c2ncnc3ccc(-c4ccc5c(c4)OCO5)cc23)n1`, the Potency result was “inactive”. In the case of `Nc1ccccc1OC1=NS(=O)(=O)c2ccccc21`, the Potency entry is “inactive”. For the molecule `Cc1ccc2nc3sc(C(=O)N4CCCCC4)cc3cc2c1`, the Potency entry is “inactive”. On to `CN1C(=O)Cc2cc([S+](=O)([O-])N3CCN([S+](=O)([O-])c4c(F)cccc4F)CC3)ccc21`, for which the Potency result was “inactive”. Turning to `COc1ccc(C2Nc3ccccc3C(=O)N2Cc2ccc(-c3ccccc3)cc2)cc1COc1ccc(NC(C)=O)cc1` (stereo not given), the Potency entry was “inactive”. Still for that read-out and setting: the entry for `CNC(=O)C1CCN(c2nc(-c3ccc(Br)cc3)cs2)CC1` is “inactive”; for `Cc1ccc(OCCn2c3c(c4ccccc42)CN(C(=O)C2CCCCC2)CC3)cc1` it is “inactive”. As to `O=C(OCC#CCSc1nnc(-c2cccc3ccccc23)o1)c1ccncc1`, the Potency result is “inactive”.

In another experiment the target is Aldehyde dehydrogenase 1A1 (Homo sapiens) (UniProt P00352). In words: qHTS for Inhibitors of the Aldehyde Dehydrogenase Family (ALDH1A1) Confirmatory screens (AID 2061316). Further: nearly all actives have a fitted effect of over 65% in size. Further: potency means the concentration at half of the fitted maximal effect. To be noted: ALDH inhibition qHTS; series mostly up to 47.3 µM.
Take `C=C1[C@@H](OC(C)=O)CC[C@@]2(C)[C@@H](OC(C)=O)[C@H](OC(C)=O)C3=C(C)C[C@H](OC(=O)C(C)CC)[C@@H]([C@@H](OC(C)=O)[C@H]12)C3(C)C` (stereo not given in full): the Potency result was “inactive”. `NC(=O)C1CCN(c2nc(-c3cc4ccccc4o3)cs2)CC1`: the Potency is 6.34 µM (active). Regarding `N#Cc1cnc(NS(=O)(=O)c2ccc(NC(=O)Cc3ccc(Cl)c(Cl)c3)cc2)s1`, the Potency result was “inactive”. Consider `Nc1ccc(Nc2cc(O)c3ncccc3c2)cc1`, for which the Potency is 14.2 µM (active). As for `Cc1ccc(CN(C)c2ncnc3ccc(-c4ccc(C#N)n4C)cc23)o1`, the Potency was 12.7 µM (active). Consider `NC(=O)C1CCN(c2nccc(-c3ccc4c(c3)OCCCO4)n2)CC1`, for which the Potency is 11.3 µM (active). In the case of `CN(C)[C@H]1CCN(c2cccc(Nc3nn4c(=O)c5ccccc5nc4s3)c2)C1`, the Potency was 5.04 µM (active). With `Cc1ccc(CN(C)c2ccc(N3CCN(C)CC3)cc2)cc1`, the Potency was 2.01 µM (active). As to `Cc1cc(-c2nnc3n2CCCCC3)c(C)n1-c1cccc2ccccc12`, the Potency was 12.7 µM (active). For the molecule `O=c1[nH]c(CN2CCOCC2)nc2sc3c(c12)CCCC3`, the Potency entry is “inactive”. For the molecule `O=C([C@@H]1CCCN(c2ccc3[nH]c(C4(n5cc(Cl)cn5)CC4)nc3n2)C1)N1CCCC1`, the Potency result was “inactive”.

Regarding `N#Cc1cccnc1SC1=NS(=O)(=O)c2ccccc21`, the Potency is 0.0712 µM (active). For the molecule `Cc1csc(CN(C)c2ncnc3ccc(-c4ccc5c(c4)OCO5)cc23)n1`, the Potency is 12.7 µM (active). With `O=C1Nc2ccccc2/C1=C/c1cccc(C(=O)O)c1`, the Potency result is “inactive”.

On to `Cc1ccc(OCCn2c3c(c4ccccc42)CN(C(=O)C2CCCCC2)CC3)cc1`, for which the Potency is 2.01 µM (active). On the same count and under the same terms, the entry for `O=C(OCC#CCSc1nnc(-c2cccc3ccccc23)o1)c1ccncc1` is “inactive”.
